Data as given in PubChem BioAssay (NCI).
Several values for one entry are separate records, joined by “and”; a condition that tells them apart may be missing. Identical values can stand only once. Compounds without any hit were thinned out: in the full panel of roughly 83,000, 20% have a hit.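 Single-dose data. Exposure time 48 hours. Values below 10 considered active.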 A number with no mark means an inactive call. Activity calls are given as the source filed them.

The molecules below were run on MDA-MB-468 breast (assay: NCI-60 one-dose screen, 48 h (100 = growth as untreated, 0 = no growth, -100 = all killed)). Conditions: 10 µM unless noted.
In the case of `CCn1cc(-c2ccnc(NCCNS(=O)(=O)c3cccc4ccccc34)c2)c(-c2cccc(O)c2)n1`, the growth is reported as 90.3%.
With `COCCOCCCl` the growth was 102%.
`CCSCC1CC(O)(c2ccccc2)C(c2ccccc2)C(c2ccc(Cl)cc2)O1` (stereo not given) showed a growth of 35.9%.
In the case of `N#C/C(=C\c1ccc(Br)cc1)n1nnc2ccccc21`, the growth is reported as 6.92% (active).
`CC/C=C\CCC/C=C1/C(=O)C=C[C@@H]1C/C=C\CCCC(=O)OC` was tested, and the growth was 68.7%.
For `O=C1/C(=C/c2ccccc2F)CNC/C1=C\c1ccccc1F`, the growth was -59.7% (active).
For `COc1ccc(-c2cc(-c3ccc(Cl)cc3)c(C#N)c(=O)n2CCCCC(=O)NO)cc1`, the growth was 72.6%.
Molecule `C=CCNC(=S)NNc1ccc([N+](=O)[O-])cn1` has a growth of 98.7%.
For `CC1=Nc2cnc(Nc3ccc(N4CCCCC4)cc3)nc2Nc2ccccc21`, the growth was 54.9%.
In the case of `NCCOc1ncccc1/C=C1\c2ccccc2-c2ccc([N+](=O)[O-])cc21`, the growth is reported as -39.2% (active).
In the case of `CN1CCN(c2nc(-c3csc(-c4cccs4)n3)cc3ccccc23)CC1`, the growth is reported as 20.3%.
Work on `NS(=O)(=O)c1ccc(NC(=O)/C(=C\c2ccc(Cl)cc2Cl)NC(=O)c2ccccc2)cc1` yielded a growth of 110%.
In the case of `CC1CCNC(C)C1` (stereo not given), the growth is reported as 99.2%.
With `COc1c(C)cnc(CSc2nc(-c3ccc(C)cc3)cn2-c2ccc(Cl)cc2)c1C` the growth was 114%.
Work on `NC(=O)NC(=O)c1ccc(Cl)cc1` yielded a growth of 117%.
In the case of `CCCCCN1C(=O)/C(=c2\sc3n(c2=O)C2C(NN=3)N(CC)C(=O)N2CC)c2ccccc21` (stereo not given), the growth is reported as 5.08% (active).
`N#C/C(C(=O)c1ccccc1)=C1/C(=O)Nc2ccccc21` showed a growth of 121%.
`C#C[C@H]1CCCCCC1O` (stereo not given in full) gave a growth of 99.3%.
For `N#C/C(=C\c1ccccc1Cl)c1cc2ccccc2[nH]1`, the growth was 58.1%.
`CC1(C)CC(=O)C=C(N)C1` gave a growth of 90.5%.
For `COc1ccc2c(c1)nnn1c3ncccc3c(N=O)c21`, the growth was -87.8% (active).
For `CCOc1ccc2cc(-c3nn(CC4CCNCC4)c4ncnc(N)c34)ccc2c1`, the growth was 93.3% and 40.5%.
`Nc1ccc(N)c([N+](=O)[O-])c1` was tested, and the growth was 88%.
With `CN1C(=O)N(C)C2C1NN=c1s/c(=C\c3ccc(F)cc3)c(=O)n12` (stereo not given) the growth was -11.4% (active).
`Cn1c2c(cc(S(=O)(=O)c3ccccc3)c1=O)CCc1c-2cnn1-c1cccc(Cl)c1` gave a growth of 67%.
